Laboratory results as given in PubChem BioAssay AID652104 (National Center for Advancing Translational Sciences (NCATS), 2013).
Out of some 410,000 compounds screened, about 7,200 (1.8%) were called active. Roughly 7% stayed inconclusive and do not appear here. Only a selection was taken, and actives are over-represented in it overall. Values without a mark were called inactive. The call rests on the fitted dose curve; in most records, active means well fitted activation curve with a large enough effect; inconclusive means small, poorly fitted or top-dose-only effect, or another doubt; inactive means no such curve, though single readings can be large or run the other way.

Experiment: qHTS of TDP-43 Inhibitors; further: nearly all actives have a fitted effect of over 50% in size; on growth rescue (activation): % of control where 0% means no effect
Settings: TDP-43 expressing yeast growth rescue, BacTiter-Glo, 24 h; series mostly up to 46.1 µM; growth rescue (activation): at the top concentration
Text: The goal of this project is to identify new chemical probes capable of reversing the toxicity associated with TDP-43 which is associated with frontotemporal lobar degeneration and amyotrophic lateral sclerosis. These compounds will provide a complementary approach to deciphering the tangled mechanisms of toxicity and protection that we have uncovered through genome-wide genetic screens and are beginning to uncover in a large-scale proteomics analysis with mass spectroscopy.
To this end, a miniaturized assay was developed to be screened against the Molecular Libraries Small Molecule Repository (MLSMR) to discover TDP-43 inhibitors. Please note that in the set-up this yeast-based assay compounds that inhibit as TDP-43, have a read-out as activators.
NIH Chemical Genomics Center [NCGC]
NIH Molecular Libraries Probe Centers Network [MLPCN]
Assay Submitter (PI): Susan Lindquist, Whitehead Institute/MIT
Dispense 2.5 microL yeast galactose medium per 1536-well plate, pin compound, dispense 2.5 microL TDP-43 expressing yeast in galactose medium at OD600=0.02 (pregrown in raffinose medium to mid-log phase) per well, incubate for 24 hr at 30 deg C, and cell growth will be measured using 5 microL of Bactiter/Glo reagent to entire plate and read using Luminescence Protocol in ViewLux.
Potency means the concentration at half of the fitted maximal effect.

Compound | growth rescue (activation) [%] | Potency
O=c1c2ccccc2nc(CBr)n1-c1ccc(Cl)cc1 | -19.6 | –
O=c1c2ccccc2nc(-c2ccc(Cl)cc2Cl)n1-c1ccncc1 | 3.25 | –
Cn1c(C(=O)N2CCC(C(=O)N3CCC4(CC3)OCCO4)CC2)cc2sccc21 | -14.1 | –
C[N+]1(C)CCOC(O)(c2ccc(-c3ccc(C4(O)C[N+](C)(C)CCO4)cc3)cc2)C1 (stereo not given) | – | 5.01 µM (active)
CCOC(=O)c1cccc(C2=C(CNC(=O)c3ccncc3)[C@H]3CC[C@@H](C2)N3Cc2ccccc2)c1 | 16.2 | –
COC(=O)C1=C(c2ccccc2OCc2ccccc2)C[C@@H]2CC[C@H]1N2C(=O)NCc1ccc(OC)cc1 | – | 35.5 µM (active)
Cc1ccc(-c2nc3ccccc3c(=O)n2-c2ccc(Br)cn2)cc1 | 3.11 | –
Cc1ccnc(-n2c(C)cc(/C=C3\C(=O)NC(=S)N(C)C3=O)c2C)c1 | – | 35.5 µM (active)
Cc1ccc([C@H]2C[C@H](O)[C@@H](n3cc(COC(=O)c4ccccc4)nn3)CN2CC2CCCCC2)cc1 | 0 | –
CC(C)Oc1ccc(NC(=O)c2cc3ccccc3o2)cc1 | -11.1 | –
CC1CNCCN1c1ccc(Cl)cc1 (stereo not given) | -10.5 | –
CCOC(=O)[C@]12Cc3cc(OC)ccc3[C@H]1N(C(C)C)C(=O)c1ccccc12 | -64.3 | –
c1cc2c(c(NC3=NCCCS3)c1)CCCC2 | 5.1 | –
c1ccc(-c2nnc(SCc3nc4ccccc4[nH]3)o2)cc1 | – | 12.6 µM (active)
c1ccc(CC2CCCCN2)cc1 (stereo not given) | 1.64 | –
O=C(C1CCN(S(=O)(=O)c2ccc(Br)s2)CC1)N1CCN(c2ccccc2)CC1 | 0 | –
O=C1/C(=C\c2ccc3c(c2)OCO3)N2CCC1CC2 | -14.1 | –
ClC(Cl)(Cl)c1ccccc1 | 20.2 | –
COC(=O)C1=C(c2ccc(F)cc2OCc2ccccc2)C[C@@H]2CC[C@H]1N2C(=O)NCc1ccc2[nH]ccc2c1 | 4.65 | –
Cc1cccc(Cn2cccc(C(=O)Nc3ccc4c(c3)OCCO4)c2=O)c1 | 17 | –
c1cc2c(cc1CCNC1CCCCCC1)OCO2 | 3.13 | –
COC(=O)C1=C(c2ccc(F)cc2OCc2ccccc2)C[C@@H]2CC[C@H]1N2C(=O)NCc1ccc(OC)c(OC)c1 | 19.4 | –
O=C(Cc1ccc(Cl)cc1)NCCN1CCN(C(=O)Cc2ccc(Cl)cc2)CC1 | -16.1 | –
Cc1nc2ccccc2c(=O)n1-c1ccc(Cl)cc1Cl | – | 15.8 µM (active)
Cc1ccc(NC(=O)N(Cc2ccc3c(c2)OCO3)C2CCN(Cc3ccccc3)CC2)cc1F | 0.85 | –
O=C(NC1CCCCC1)N1Cc2cc(N3CCCCC3)ccc2-n2nncc2C1 | 8.16 | –
COc1ccc(-c2nn(CCC#N)cc2C(=O)Nc2ccc(C(C)=O)cc2)cc1 | 0 | –
CCOc1ccc(S(=O)(=O)NCc2ccc3c(c2)OCO3)cc1C | – | 12.6 µM (active)

Compound | growth rescue (activation) [%] | Potency
Cc1cc(=O)oc2c(C)c(OCC(=O)N3CCN(Cc4ccc5c(c4)OCO5)CC3)ccc12 | -20.2 | –
C[C@]12CCC3C(CC[C@H]4[C@H](O)[C@H](O)CC[C@]34C)C1CCC2=O (stereo not given in full) | 9.92 | –
Nc1ccc(Cc2ccc(N)c(Cl)c2)cc1Cl | – | 12.6 µM (active)
O=c1[nH]c2ccccc2n1C1CCN(C(c2ccccc2)c2nnnn2Cc2ccccc2)CC1 (stereo not given) | 0 | –
COc1ccc(CNCCc2ccc3c(c2)OCO3)c(OC)c1OC | 0.202 | –
CN(C(=O)c1cccc(NC(=O)Cc2cccc([N+](=O)[O-])c2)c1)C1CCCCC1 | -14.5 | –
COc1cccc(C(c2nnnn2-c2ccc3c(c2)OCCO3)N2CCC3(CC2)C(=O)NCN3c2ccccc2)c1OC (stereo not given) | 27.4 | –
O=C(CCC(=O)N1C[C@H]2C[C@@H](C1)c1cccc(=O)n1C2)NCc1ccccc1C(F)(F)F | 17.2 | –
Cc1nn(-c2ccccc2)c(C)c1NC(=O)COC(=O)Cc1ccccc1 | 5.52 | –
C[C@@H]1C[C@@H]2O[C@H]2/C=C\C=C\C(=O)Cc2c(Cl)c(O)cc(O)c2C(=O)O1 | – | 11.2 µM (active)
O=c1[nH]c2ccccc2n1C1CCN(C(c2ccnc3ccccc23)c2nnnn2Cc2ccccc2)CC1 (stereo not given) | 10.3 | –
CCOC(=O)C1CN(C)CCC1=O (stereo not given) | 5.32 | –
CCOC(=O)c1c(-c2ccccc2)oc2ccc(OC(=O)N(C)C)cc12 | 7.35 | –
c1cc2c(cc1[C@H]1OC[C@H]3[C@@H]1CO[C@@H]3c1ccc3c(c1)OCO3)OCO2 | – | 11.2 µM (active)
COC(=O)C1=C(c2ccc(F)cc2F)C[C@@H]2CC[C@H]1N2C(=O)NC1CC1 | 13.1 | –
Cc1ccc([C@H]2C[C@H](O)[C@@H](n3cc(COC(=O)c4ccccc4)nn3)CN2C(=O)C2CCCCC2)cc1 | 11.7 | –
CC(C)N(CC#CCC1(O)c2ccccc2-c2ccccc21)C(C)C | -17.2 | –
Cc1cc(C=C2C(=O)NC(=O)NC2=O)c(C)n1-c1ccncc1 | 0 | –
NC(=O)Cn1cc(C(=O)c2ccccc2F)c2ccccc21 | 15.2 | –
CNCC[C@H](Oc1ccc(C(F)(F)F)cc1)c1ccccc1 | 13.1 | –
Cc1ccc(-n2c(C)cc(/C=C3\C(=O)NC(=O)N(C)C3=O)c2C)cc1C | 15.2 | –
CC12CCC3C(CCC4CC(=O)CCC43C)C1CC(=NO)C2=O (stereo not given) | – | 15.8 µM (active)
Oc1cc2c(cc1CN1CCN(c3ccccc3)CC1)OCO2 | -5.52 | –
Cc1cc(N2C(=O)C3CCCN3C2c2ccc(Cl)c(Cl)c2)no1 (stereo not given) | 16.4 | –
O=C(Nc1ccc(Cl)cc1C(=O)c1ccccc1)c1cc(Cl)cc(Cl)c1 | -4.61 | –
COc1ccc(-n2nnnc2C(c2cccc3ccccc23)N2CCC(n3c(=O)[nH]c4ccccc43)CC2)cc1 (stereo not given) | 19.2 | –
N#Cc1ccc(Cn2cc(C(=O)c3ccco3)c3ccccc32)cc1 | – | 17.8 µM (active)
